Assay results as given in PubChem BioAssay (NCATS).
Inconclusive results are not listed. The source made the active and inactive calls. Unless noted, the call rests on the fitted dose curve; in most records, active means well fitted curve in the direction sought with a large enough effect; inconclusive means small, poorly fitted or top-dose-only effect, or another doubt; inactive means no such curve, though single readings can be large; an effect the other way counts as inactive or inconclusive.

Assays:
[1] = biological target: DNA repair nuclease/redox regulator APEX1 (Homo sapiens) (UniProt P27695); assay: qHTS Validation Assay for Inhibitors of the Human Apurinic/apyrimidinic Endonuclease 1 (APE1) (AID 1705;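 further: TAMRA fluorescence gain over two minutes as APE1 cuts a quenched THF abasic duplex; series mostly up to about 57 µM; on the % scale 0 is the no-effect control and ±100 the full control effect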)
Chain of DNA repair nuclease/redox regulator APEX1 (Homo sapiens) (P27695 whole entry, looked up): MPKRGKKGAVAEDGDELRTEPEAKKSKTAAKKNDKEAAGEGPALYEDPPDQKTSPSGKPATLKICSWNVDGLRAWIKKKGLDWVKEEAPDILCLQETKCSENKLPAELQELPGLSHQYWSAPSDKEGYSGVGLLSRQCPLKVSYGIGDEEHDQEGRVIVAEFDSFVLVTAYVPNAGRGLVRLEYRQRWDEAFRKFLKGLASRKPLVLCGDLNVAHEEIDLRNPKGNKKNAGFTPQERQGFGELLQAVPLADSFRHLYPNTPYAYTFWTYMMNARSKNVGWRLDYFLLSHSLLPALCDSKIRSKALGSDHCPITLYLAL
Outline: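 qHTS, 1536-well. APE1 + cpd 15 min RT → 50 nM TAMRA/BHQ-2 THF-abasic dsDNA substrate → kinetic fluorescence, 3 reads/60 s; delta(read3−read1) = reaction progress. No-enzyme buffer = negative control.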

[2] = Counterscreen for APE1 Inhibitors: Fluorescent Dye Displacement Validation Assay (AID 1707);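 further: plate controls were ThO with dsDNA and no compound for no effect and ThO without dsDNA for full effect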
Outline: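 Thiazole Orange displacement from dsDNA: 250 nM ThO with 50 nM TAMRA-labelled abasic-site (tetrahydrofuran) duplex in 50 mM Tris-HCl pH7.5, 50mM NaCl, 2 mM MgCl2, 0.01% Tween-20. Loss of endpoint fluorescence (ex 480 nm, em 540 nm) flags DNA binders.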

[3] = qHTS for differential inhibitors of proliferation of Plasmodium falciparum line 7G8 (AID 1815);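 further: parasite growth measured after three days of incubation; plate controls were vehicle wells for no effect and reference inhibitor wells for full effect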
[4] = qHTS for differential inhibitors of proliferation of Plasmodium falciparum line 3D7 (AID 1876);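 further: parasite growth measured after three days of culture; 0% = vehicle wells and -100% = reference inhibitor wells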
[5] = qHTS for differential inhibitors of proliferation of Plasmodium falciparum line D10 (AID 1877);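 further: parasites grown with compound for 72 h before DNA staining; plate controls were vehicle wells for no effect and reference inhibitor wells for full effect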
[6] = qHTS for differential inhibitors of proliferation of Plasmodium falciparum line W2 (AID 1883); settings: Potency: Plasmodium falciparum W2 proliferation inhibition;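 further: parasites grown with compound for 72 h before lysis and staining; 0% = vehicle wells and -100% = control inhibitor wells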
[7] = qHTS for differential inhibitors of proliferation of Plasmodium falciparum line HB3 (AID 1886); settings: Potency: Plasmodium falciparum HB3 proliferation inhibition;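 further: parasites grown with compound for 72 h before SYBR Green readout; plate controls were vehicle for no effect and reference inhibitor for full effect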
[8] = biological target: Ferritin light chain (Equus caballus) (UniProt P02791); assay: qHTS Validation Assay for Identification of Novel General Anesthetics (AID 2323); further: series mostly up to about 77 µM; on the % scale 0 is the no-effect control and ±100 the full control effect
Chain of Ferritin light chain (Equus caballus) (P02791 2-175 limits assumed): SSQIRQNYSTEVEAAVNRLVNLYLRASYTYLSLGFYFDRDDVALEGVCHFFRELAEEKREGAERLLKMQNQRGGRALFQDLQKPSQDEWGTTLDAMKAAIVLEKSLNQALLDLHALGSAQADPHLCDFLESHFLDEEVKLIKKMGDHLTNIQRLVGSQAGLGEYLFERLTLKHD
Outline: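 Fluorescence at 535 nm (excitation 380 nm) reported loss of 1-AMA binding to horse-spleen apoferritin (10 uM) in PBS with 50% saturated 1-aminoanthracene, after 10 min room-temperature incubation with compound; values from Hill fits of normalized response.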

[9] = biological target: ATP-dependent DNA helicase Q1 (Homo sapiens) (UniProt P46063); assay: qHTS Validation Assay for Inhibitors of RecQ-Like Dna Helicase 1 (RECQ1) (AID 2353);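 further: plate controls were DMSO vehicle for no effect and enzyme-free control for full effect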
Outline: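 50 nM RECQ1T1 preincubated 15 min with compound in Tris pH 8.0 buffer with MgCl2, DTT, Tween-20 and 2.5 ug/ml poly(dI-dC); started with 200 nM TAMRA/BHQ-2 forked duplex and 2 mM ATP. Unwinding read as fluorescence (525/598 nm), two reads 2 h apart.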

[10] = Quantitative high throughput screen for delayed death inhibitors of the malarial parasite plastid, 96 hour incubation (AID 488745);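 further: luciferase-expressing P. falciparum in erythrocytes at 2% hematocrit and 0.1% parasitemia; series mostly up to about 29 µM; on the % scale 0 is the no-effect control and ±100 the full control effect; nearly all actives have a fitted effect of over 70% in size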
Outline: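 Growth of reporter-bearing P. falciparum in red cells is measured after 96 h with compound, covering two erythrocytic cycles. Luminescence from the integrated luciferase serves as the growth signal.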

[11] = Quantitative high throughput screen for delayed death inhibitors of the malarial parasite plastid, 48 hour incubation (AID 488752); further: on the % scale 0 is the no-effect control and ±100 the full control effect; nearly all actives have a fitted effect of over 65% in size
Outline: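 One parasite generation (48 h, 37 C, 5% CO2) of luciferase-reporter P. falciparum in erythrocytes is run with test compound; decreased luminescence indicates inhibited growth.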

[12] = biological target: M-phase phosphoprotein 8 (Homo sapiens) (UniProt Q99549); assay: qHTS Validation Assay for Inhibitors for MPP8 Chromodomain Interactions with Methylated Histone Tails (AID 488949);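 further: 50 nM MPP8 with 50 nM peptide preformed then compounds added for 30 min; AlphaScreen signal from MPP8 chromodomain bound to biotinylated H3K9me3 peptide; top concentration of the series differs between compounds; on the % scale 0 is the no-effect control and ±100 the full control effect; nearly all actives have a fitted effect of over 55% in size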
Chain of M-phase phosphoprotein 8 (Homo sapiens) (Q99549 whole entry, looked up): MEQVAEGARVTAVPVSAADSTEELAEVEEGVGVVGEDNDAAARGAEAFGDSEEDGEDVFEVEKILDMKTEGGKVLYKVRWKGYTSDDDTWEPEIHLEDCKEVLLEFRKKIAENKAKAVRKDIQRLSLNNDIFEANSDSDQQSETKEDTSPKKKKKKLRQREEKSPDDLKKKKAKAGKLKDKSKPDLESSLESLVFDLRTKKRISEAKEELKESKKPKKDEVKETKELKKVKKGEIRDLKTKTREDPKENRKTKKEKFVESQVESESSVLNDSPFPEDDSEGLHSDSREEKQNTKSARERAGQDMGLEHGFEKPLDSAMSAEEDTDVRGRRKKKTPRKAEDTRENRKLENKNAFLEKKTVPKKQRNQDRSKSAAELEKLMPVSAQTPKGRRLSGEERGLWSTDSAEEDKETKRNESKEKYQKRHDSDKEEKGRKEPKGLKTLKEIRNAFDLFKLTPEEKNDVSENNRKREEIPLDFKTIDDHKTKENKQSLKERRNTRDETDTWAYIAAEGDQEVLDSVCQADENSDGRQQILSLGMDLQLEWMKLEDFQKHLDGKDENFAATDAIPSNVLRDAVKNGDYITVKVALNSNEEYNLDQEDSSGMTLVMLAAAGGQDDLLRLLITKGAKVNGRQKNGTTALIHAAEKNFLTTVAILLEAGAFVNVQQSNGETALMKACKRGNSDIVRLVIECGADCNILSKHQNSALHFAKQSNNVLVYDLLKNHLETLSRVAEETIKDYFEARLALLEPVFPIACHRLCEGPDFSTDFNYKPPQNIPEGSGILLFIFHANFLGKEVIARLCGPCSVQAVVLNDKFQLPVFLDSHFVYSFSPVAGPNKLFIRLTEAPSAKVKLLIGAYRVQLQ
Outline: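 50 nM MPP8 + 50 nM b-H3K9me3 peptide, PBS pH 7.4/0.01% Tween-20, 30 min RT; + cpd 30 min RT; + AlphaScreen donor/Ni-chelate acceptor beads 10 ug/mL final, 30 min dark; luminescence read.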

[13] = biological target: Transient receptor potential cation channel subfamily V member 1 (Homo sapiens) (UniProt Q8NER1); assay: HTS Assay for Compounds that Act as Enhancers of the Vanilloid Receptor 1 (AID 488979); further: 0% is about no effect
Chain of Transient receptor potential cation channel subfamily V member 1 (Homo sapiens) (Q8NER1 whole entry, looked up): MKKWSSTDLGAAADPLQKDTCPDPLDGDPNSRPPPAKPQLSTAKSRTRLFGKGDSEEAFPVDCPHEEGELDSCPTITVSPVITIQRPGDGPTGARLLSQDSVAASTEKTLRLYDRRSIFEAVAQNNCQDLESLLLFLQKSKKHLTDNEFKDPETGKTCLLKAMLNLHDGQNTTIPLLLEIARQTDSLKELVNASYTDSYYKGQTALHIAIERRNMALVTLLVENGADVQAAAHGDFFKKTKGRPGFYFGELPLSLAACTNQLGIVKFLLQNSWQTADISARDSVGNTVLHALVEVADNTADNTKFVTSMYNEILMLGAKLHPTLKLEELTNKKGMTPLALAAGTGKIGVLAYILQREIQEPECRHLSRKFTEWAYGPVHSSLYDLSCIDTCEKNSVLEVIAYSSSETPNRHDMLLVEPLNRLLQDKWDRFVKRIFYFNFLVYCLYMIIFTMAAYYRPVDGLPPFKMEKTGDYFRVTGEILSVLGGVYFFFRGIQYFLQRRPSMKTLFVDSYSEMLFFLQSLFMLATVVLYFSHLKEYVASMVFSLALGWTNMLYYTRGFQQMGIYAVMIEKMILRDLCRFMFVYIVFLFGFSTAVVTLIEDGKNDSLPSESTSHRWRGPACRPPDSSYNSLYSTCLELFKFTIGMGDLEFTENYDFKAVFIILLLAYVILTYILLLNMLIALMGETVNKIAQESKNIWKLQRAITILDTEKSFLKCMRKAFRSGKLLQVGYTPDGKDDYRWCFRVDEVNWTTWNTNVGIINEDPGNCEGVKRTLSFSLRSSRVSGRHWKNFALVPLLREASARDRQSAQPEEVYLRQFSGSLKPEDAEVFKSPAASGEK
Outline: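 TRPV1 cells loaded with Fluo-8 calcium dye; compound added and Ca2+ signal (ex 480/em 520 nm) followed 3 min, then capsaicin at EC20 added and read 2 more min to detect enhancement.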

[14] = biological target: Thyrotropin receptor (Homo sapiens) (UniProt P16473); assay: qHTS Assay for Antagonists of the Thyroid Stimulating Hormone Receptor (AID 488980); further: series mostly up to about 58 µM; 0% is about no effect
Chain of Thyrotropin receptor (Homo sapiens) (P16473 whole entry, looked up): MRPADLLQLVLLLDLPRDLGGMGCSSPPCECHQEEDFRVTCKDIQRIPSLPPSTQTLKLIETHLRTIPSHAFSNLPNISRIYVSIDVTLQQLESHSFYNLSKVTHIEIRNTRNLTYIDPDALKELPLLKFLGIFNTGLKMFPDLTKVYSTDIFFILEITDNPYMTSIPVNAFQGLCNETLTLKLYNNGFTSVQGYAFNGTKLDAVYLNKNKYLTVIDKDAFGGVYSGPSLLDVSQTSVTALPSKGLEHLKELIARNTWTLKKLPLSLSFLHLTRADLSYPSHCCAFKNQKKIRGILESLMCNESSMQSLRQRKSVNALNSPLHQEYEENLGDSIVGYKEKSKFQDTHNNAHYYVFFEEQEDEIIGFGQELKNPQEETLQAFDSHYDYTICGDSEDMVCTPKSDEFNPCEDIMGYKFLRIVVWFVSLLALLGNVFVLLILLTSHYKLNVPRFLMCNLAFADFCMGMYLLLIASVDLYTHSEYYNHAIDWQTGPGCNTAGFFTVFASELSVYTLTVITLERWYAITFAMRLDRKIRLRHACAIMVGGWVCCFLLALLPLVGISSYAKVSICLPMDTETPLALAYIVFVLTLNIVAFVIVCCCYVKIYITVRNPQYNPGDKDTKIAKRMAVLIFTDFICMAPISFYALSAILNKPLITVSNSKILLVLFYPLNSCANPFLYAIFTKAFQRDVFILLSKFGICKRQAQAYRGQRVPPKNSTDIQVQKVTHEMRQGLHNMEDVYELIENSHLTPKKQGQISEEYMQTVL
Outline: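 Readout is cAMP by HTRF competition between cellular cAMP and cAMP-d2 for a cryptate-labelled antibody. Antagonism was assessed in TSHR-transfected HEK293 cells stimulated with 4 nM TSH (EC80, final) in the presence of RO 20-1724.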

[15] = biological target: Thyrotropin-releasing hormone receptor (Homo sapiens) (UniProt P34981); assay: qHTS for Small Molecule Agonists and Allosteric Enhancers of Human TRH Receptor: Validation Screen for Agonists (AID 493127;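 active means calcium activation more than 3 SD above the typical response in the agonist read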;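 further: intracellular calcium rise by fluo-8 fluorescence before TRH EC20 addition; 0% is about no effect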); settings: TRH receptor agonist cell assay; at 2 µM; active compounds read high
Outline: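 Gq-coupled calcium mobilization in TRHR cells after compound addition, monitored kinetically with fluo-8 dye on an FDSS reader.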

[16] = biological target: Galactokinase (Homo sapiens) (UniProt P51570); assay: qHTS Validation Assay for Inhibitors of Human Galactokinase (GALK) (AID 493189); further: 0% is about no effect
Outline: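 5 nM GALK / 100 uM galactose / 35 uM ATP, 20 mM HEPES pH8.0, 5 mM MgCl2, 60 mM NaCl, 1 mM DTT, 0.01% BSA (final). RT 1 h; Kinase-Glo Plus luminescence.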

[17] = Validation screen for small molecules that induce DNA re-replication in SW480 colon adenocarcinoma cells (AID 504364); further: 0% is about no effect
Outline: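 Cells are treated 48 hr with test compound, stained 40 min with Hoechst at 37 C, and scanned for nuclear fluorescence; compounds inducing re-replication increase nuclei with elevated intensity.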

[18] = biological target: Voltage-gated inwardly rectifying potassium channel KCNH2 (Homo sapiens) (UniProt Q12809); assay: qHTS Assay for Small Molecule Inhibitors of the Human hERG Channel Activity (AID 588834);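 further: top concentration of the series differs between compounds; on the % scale 0 is the no-effect control and ±100 the full control effect; lower thallium flux fluorescence means stronger hERG block; nearly all actives have a fitted effect of over 50% in size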
Chain of Voltage-gated inwardly rectifying potassium channel KCNH2 (Homo sapiens) (Q12809 whole entry, looked up): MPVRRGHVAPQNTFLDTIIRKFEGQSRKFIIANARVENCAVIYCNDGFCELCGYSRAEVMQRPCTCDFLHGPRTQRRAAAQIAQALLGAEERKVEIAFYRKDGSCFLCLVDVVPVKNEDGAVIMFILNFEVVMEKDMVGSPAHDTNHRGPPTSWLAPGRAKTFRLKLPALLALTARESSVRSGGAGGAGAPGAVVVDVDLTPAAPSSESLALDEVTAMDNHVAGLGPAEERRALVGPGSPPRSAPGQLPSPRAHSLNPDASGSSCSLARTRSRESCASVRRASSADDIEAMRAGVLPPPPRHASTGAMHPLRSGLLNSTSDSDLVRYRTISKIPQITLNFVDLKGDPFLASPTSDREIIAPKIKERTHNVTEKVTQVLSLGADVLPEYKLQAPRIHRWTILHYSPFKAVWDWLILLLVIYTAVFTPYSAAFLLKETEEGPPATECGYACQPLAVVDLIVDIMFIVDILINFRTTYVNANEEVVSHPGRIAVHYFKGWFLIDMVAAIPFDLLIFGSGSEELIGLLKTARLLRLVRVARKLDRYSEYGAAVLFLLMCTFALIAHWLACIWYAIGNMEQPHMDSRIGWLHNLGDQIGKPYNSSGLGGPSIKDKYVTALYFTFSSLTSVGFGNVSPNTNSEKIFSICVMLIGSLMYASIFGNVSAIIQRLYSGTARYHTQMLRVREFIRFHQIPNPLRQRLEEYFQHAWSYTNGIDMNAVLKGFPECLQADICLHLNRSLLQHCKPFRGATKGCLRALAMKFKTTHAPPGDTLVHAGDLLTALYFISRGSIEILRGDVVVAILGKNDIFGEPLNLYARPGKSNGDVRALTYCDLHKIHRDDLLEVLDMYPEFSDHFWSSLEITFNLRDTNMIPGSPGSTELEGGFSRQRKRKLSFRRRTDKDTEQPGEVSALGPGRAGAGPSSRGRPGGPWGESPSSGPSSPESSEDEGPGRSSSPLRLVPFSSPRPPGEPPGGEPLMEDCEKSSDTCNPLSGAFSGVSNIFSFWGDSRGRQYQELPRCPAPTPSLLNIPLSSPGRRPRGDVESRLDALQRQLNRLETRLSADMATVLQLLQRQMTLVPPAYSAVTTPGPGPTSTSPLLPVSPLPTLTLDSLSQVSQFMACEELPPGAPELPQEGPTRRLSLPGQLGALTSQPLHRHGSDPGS
Outline: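 hERG-BacMam U2OS, 2000 cells/well; 0.7X FluxOR loading 1 hr RT dark; cpd ~10 min 37 °C; stim buffer; FDSS fluorescence 2 min @ 1 s; AC50 Hill fit.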

[19] = biological target: Rap guanine nucleotide exchange factor 3 (Homo sapiens) (UniProt O95398); assay: Counterscreen qHTS for antagonist of cAMP-regulated guanine nucleotide exchange factor 3 (EPAC1) (AID 1645888);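 further: fluorescence loss as bound BODIPY-GDP is released from Rap1B; % of control where 0% means no effect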
Chain of Rap guanine nucleotide exchange factor 3 (Homo sapiens) (O95398 whole entry, looked up): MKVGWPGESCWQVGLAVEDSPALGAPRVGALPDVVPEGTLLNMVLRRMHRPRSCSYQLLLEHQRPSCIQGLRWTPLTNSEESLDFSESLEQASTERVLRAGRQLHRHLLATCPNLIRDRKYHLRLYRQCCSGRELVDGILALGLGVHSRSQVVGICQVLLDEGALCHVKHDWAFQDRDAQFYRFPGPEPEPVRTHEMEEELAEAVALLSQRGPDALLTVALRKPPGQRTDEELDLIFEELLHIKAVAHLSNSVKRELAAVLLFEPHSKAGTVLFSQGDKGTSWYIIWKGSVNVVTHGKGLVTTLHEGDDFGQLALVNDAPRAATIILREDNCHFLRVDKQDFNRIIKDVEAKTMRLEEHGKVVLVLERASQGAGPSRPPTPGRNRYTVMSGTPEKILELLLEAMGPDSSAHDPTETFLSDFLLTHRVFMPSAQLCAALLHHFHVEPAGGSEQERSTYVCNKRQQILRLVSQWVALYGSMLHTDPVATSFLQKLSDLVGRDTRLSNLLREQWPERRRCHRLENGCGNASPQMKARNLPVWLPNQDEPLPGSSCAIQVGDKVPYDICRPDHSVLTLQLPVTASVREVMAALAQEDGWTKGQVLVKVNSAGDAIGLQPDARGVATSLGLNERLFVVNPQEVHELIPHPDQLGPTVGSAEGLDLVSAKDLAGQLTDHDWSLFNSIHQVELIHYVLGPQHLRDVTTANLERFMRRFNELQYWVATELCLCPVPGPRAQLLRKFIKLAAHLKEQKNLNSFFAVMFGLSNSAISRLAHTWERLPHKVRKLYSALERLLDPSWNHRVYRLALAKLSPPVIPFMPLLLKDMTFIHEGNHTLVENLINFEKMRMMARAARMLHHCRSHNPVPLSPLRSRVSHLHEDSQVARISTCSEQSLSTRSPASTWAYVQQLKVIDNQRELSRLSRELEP
Outline: (§1)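 Rap1B–BODIPY-GDP (250 nM) with 50 uM GDP; compounds pin-transferred to 9.74 nM–152 uM final (activator) or from 7.32 nM upwards (inhibitor). Fluorescence Ex/Em 480/540 nm read at 5 and 30 min, then after adding cAMP or buffer, at room temperature.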

[20] = biological target: Rap guanine nucleotide exchange factor 3 (Homo sapiens) (UniProt O95398); assay: Counterscreen qHTS for agonist of cAMP-regulated guanine nucleotide exchange factor 3 (EPAC1) (AID 1645889); further: % of control where 0% means no effect; nearly all actives have a fitted effect of over 40% in size
Outline: as §1

Nc1nc(Cl)nc2c1ncn2[C@@H]1O[C@H](COP(=O)(O)OP(=O)(O)OP(=O)(O)O)[C@H](O)[C@H]1O
inactive: Potency [1] | outcome [2] | Potency [3] | Potency [4] | Potency [5] | Potency [6] | Potency [7] | outcome [8] | outcome [9] | Potency [10] | Potency [11] | Potency [12] | outcome [13] | outcome [14] | activation [15] 6.94% | outcome [16] | Potency [17] | Potency [18]

Oc1ccc(/C(Cc2ccccn2)=N\Nc2ccccc2)c(O)c1
inactive: Potency [19]

CCc1ccccc1NC1c2ccccc2C(=O)N1Cc1ccco1 (stereo not drawn)
inactive: activity change, negative = inhibition [19] -4.2% [at 30.8 µM]

COc1cc(C2CC(=O)Oc3cc(C)c(Cl)c(C)c32)cc(OC)c1OC (stereo not drawn)
inactive: activity change, negative = inhibition [19] -10.7% [at 30.8 µM] | activation [20] 28.3% [at 30.8 µM]

OC[C@@H]1[C@@H](c2ccccc2)C(c2ccccc2)=NN1c1ccccc1
inactive: Potency [19]
